# Experimental data: PubChem BioAssay (Tox21)
# Values without a mark were called inactive. Inconclusive results are not listed. Entries that show only a call come without a potency. Calls of active or inactive are those of the source. Unless noted, calls follow the shape of the dose curve; as a rule, active = well fitted curve in the direction sought with a large enough effect in the repeat runs; inconclusive = weak or mixed curves; inactive = no such curve, though single readings can be large; an effect the other way counts as inactive or inconclusive.
# Assays:
# [1] = qHTS assay to identify small molecule agonists of the estrogen receptor alpha (ER-alpha) signaling pathway in the presence of an antagonist - cell viability counter screen (AID 1259386);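 also: series mostly up to about 92 µM; cells exposed to compounds for 22 h at 37 °C before the viability read; nearly all actives have a fitted effect of over 30% in size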
# Method in brief: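 ICI-182,780 at 10.0nM final accompanies the compound titration (15 concentrations, 22hr, 37C) on VM7Luc4E2 cells. The CellTiter-Fluor fluorescence readout runs in the same wells as the luciferase assay.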
# [2] = target: Progesterone receptor (Homo sapiens) (UniProt P06401); assay: qHTS assay to identify small molecule agonists of the progesterone receptor (PR) signaling pathway (AID 1346784; calls by dose curve; also: nearly all actives have a fitted effect of over 30% in size)
# Method in brief: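 Using charcoal-stripped serum (2%) to limit endogenous steroids, PR-UAS-bla HEK 293T cells received compounds for 16 hr at 37C after 6 hr plating; beta-lactamase FRET fluorescence was recorded following 2 hr substrate loading at room temperature.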
# [3] = target: Progesterone receptor (Homo sapiens) (UniProt P06401); assay: qHTS assay to identify small molecule antagonists of the progesterone receptor (PR) signaling pathway (AID 1346795; active = well fitted inhibition curve with a large enough effect in the signal ratio in the repeat runs, not every such curve was filed as active; the % refers to the signal ratio; also: potency is read from the fitted curve at half-maximal effect)
# Method in brief: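 Inhibition of R5020-induced (1 nM final) beta-lactamase reporter signal in PR-UAS-bla HEK293T cells was scored by FRET fluorescence after overnight (16 hr) compound treatment.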
# [4] = qHTS assay to identify small molecule antagonists of the progesterone receptor (PR) signaling pathway - cell viability counter screen (AID 1346798); also: series mostly up to about 92 µM; nearly all actives have a fitted effect of over 50% in size
# Method in brief: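 ATP content as viability readout: CellTiter-Glo luminescence, 30 min room temperature, in PR-UAS-bla HEK293T cells after 16 hr compound/R5020 treatment at 37C and 5% CO2.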
# [5] = qHTS assay to identify small molecule antagonists of the TGF-beta/Smad signaling pathway - cell viability counter screen (AID 1346824); also: nearly all actives have a fitted effect of over 50% in size
# Method in brief: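 Cytotoxicity counter-screen run in the same wells as the beta-lactamase Smad reporter read: CellTiter-Glo luminescence after 30 min at room temperature. HEK 293T SBE-bla cells had 5 hr compound exposure at 37 C with TGF-beta1 (0.25 ng/mL stock).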
# [6] = qHTS assay to identify small molecule agonists of the TGF-beta/Smad signaling pathway - cell viability counter screen (AID 1346829); also: top concentration of the series differs between compounds; nearly all actives have a fitted effect of over 45% in size
# Method in brief: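 Compound-treated SBE-bla HEK 293T cells (5 hr, 37 C) were assessed for viability with CellTiter-Glo in parallel with the reporter read.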
# [7] = qHTS assay to identify small molecule agonists of the TGF-beta/Smad signaling pathway (AID 1346859; active = well fitted activation curve with a large enough effect in the signal ratio in the repeat runs, not every such curve was filed as active; the % refers to the signal ratio; also: series mostly up to about 77 µM)
# Method in brief: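 Stable Smad binding element-beta-lactamase HEK 293T cells; 5 hr compound exposure at 37 C under 5% CO2; 2 hr room-temperature substrate step; fluorescence excited at 405 nm, collected at 460 nm and 530 nm.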
# [8] = target: Thyrotropin-releasing hormone receptor (Homo sapiens) (UniProt P34981); assay: qHTS assay to identify small molecule antagonists of the thyrotropin-releasing hormone receptor (TRHR) signaling pathway (AID 1346877; active = well fitted inhibition curve with a large enough effect in the repeat runs, not every such curve was filed as active; also: series mostly up to about 51 µM)
# Method in brief: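 Screening used HEK293 cells engineered with TRHR, with a brief 5 min room-temperature compound exposure preceding addition of TRH to 1 nM. The read-out was kinetic calcium-dye fluorescence, concentration-response from 15 doses in triplicate.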
# [9] = Human pregnane X receptor (PXR) small molecule agonists, qHTS cell viability counter screen (AID 1346977); also: nearly all actives have a fitted effect of over 50% in size
# Method in brief: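 Readout is CellTiter-Fluor fluorescence from PXR-Luc HepG2 cells. Plated cells rested 5hr, then were treated with compounds for 24hr at 37C and 5% CO2, with reagent present during the last hour.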
# [10] = Caspase-3/7 induction in HepG2 cells by small molecules, qHTS assay (AID 1346978); also: nearly all actives have a fitted effect of over 15% in size
# Method in brief: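 Caspase-3/7 induction was measured by Caspase-Glo 3/7 luminescence (30 min, room temperature) after a 17 hr compound exposure of wild-type HepG2 cells seeded at 2,000 per well and pre-incubated 5 hr.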
# [11] = Caspase-3/7 induction in CHO-K1 cells by small molecules, qHTS assay (AID 1346980); also: nearly all actives have a fitted effect of over 15% in size
# Method in brief: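 Luminescent Caspase-Glo 3/7 read (30min, room temperature) quantified apoptosis induction. Cells were wild-type CHO-K1, treated with compound for 17hr at 37 C and 5% CO2.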
# [12] = Caspase-3/7 induction in HepG2 cells by small molecules, qHTS cell viability counter screen (AID 1346981); also: series mostly up to about 92 µM; nearly all actives have a fitted effect of over 30% in size
# Method in brief: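 Multiplexed with the caspase-3/7 assay: HepG2 cells, 16 hr compound treatment, CellTiter-Fluor viability detection by fluorescence.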
# [13] = target: Nuclear receptor subfamily 1 group I member 2 (Homo sapiens) (UniProt O75469); assay: Human pregnane X receptor (PXR) small molecule agonists, qHTS assay (AID 1346982); also: nearly all actives have a fitted effect of over 35% in size; also: potency is read from the fitted curve at half-maximal effect
# Method in brief: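 We seeded PXR-Luc HepG2 cells in assay medium containing 5% charcoal-stripped FBS, added compounds 5 hr later, incubated 24 hr, and read luminescence with ONE-Glo reagent.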
# [14] = target: Cytochrome P450 2D6 (Homo sapiens) (UniProt P10635); assay: Cytochrome P450 Family 2 Subfamily D Member 6 (CYP2D6) small molecule antagonists: luciferase reporter qHTS assay (AID 1671196); also: nearly all actives have a fitted effect of over 50% in size; also: potency is read from the fitted curve at half-maximal effect
# Method in brief: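 Luminescence (RLU), read 20 min after detection reagent, indicated CYP2D6 conversion of proluciferin to luciferin during a 1 h NADPH-dependent reaction at room temperature.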
# [15] = qHTS assay to identify small molecule agonists of the progesterone receptor (PR) signaling pathway - cell viability counter screen (AID 1346799; calls by dose curve; also: nearly all actives have a fitted effect of over 45% in size)
# Method in brief: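 Cytotoxicity in PR-bla HEK293T cells: 16 h compound, 37C; CellTiter-Glo added post-FRET read; luminescence after 30 min RT.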
# [16] = target: Thyrotropin-releasing hormone receptor (Homo sapiens) (UniProt P34981); assay: qHTS assay to identify small molecule agonists of the thyrotropin-releasing hormone receptor (TRHR) signaling pathway (AID 1346891; calls by dose curve;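 also: HEK293 cells expressing TRHR with calcium dye readout; series mostly up to about 58 µM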)
# Method in brief: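 In 1536-format, 1500 TRHR-Hek293 cells per well grew 18 h, took up calcium dye for 2 h at 37 °C, received compound, and were read kinetically; 15-point titrations, triplicates.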
# [17] = Caspase-3/7 induction in CHO-K1 cells by small molecules, qHTS cell viability counter screen (AID 1346979); also: nearly all actives have a fitted effect of over 35% in size
# Method in brief: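 To flag cytotoxic compounds, treated CHO-K1 wild-type cells were given CellTiter-Fluor at 16hr and read fluorescently after 1hr at 37C; the caspase-3/7 luminescence was measured in these same wells.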
# [18] = target: Nuclear receptor subfamily 1 group I member 2 (Homo sapiens) (UniProt O75469); assay: Human pregnane X receptor (PXR) activation by small molecules, qHTS assay (AID 1346985); also: nearly all actives have a fitted effect of over 40% in size
# Method in brief: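 DPX-2 cells (HepG2 co-transfected with a PXR response element and a CYP3A4-promoter luciferase construct) were seeded at 2,000 per well, rested 5 hr at 37C, then exposed to DMSO-dissolved compounds for 24 hr. Activation was read as luciferase luminescence.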
# [19] = target: Nuclear receptor subfamily 1 group I member 2 (Homo sapiens) (UniProt O75469); assay: CYP3A4 induction through human pregnane X receptor (PXR) by small molecules, qHTS assay (AID 1346984); also: nearly all actives have a fitted effect of over 40% in size
# Method in brief: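 qHTS, concentration-response format: HepG2 DPX-2 line, PXR/CYP3A4-luc. Exposure 24 h, 37C. Substrate Luciferin-IPA 3uM final, 3 h. Detection One-Glo, 30 min RT.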
# Sequence of Cytochrome P450 2D6 (Homo sapiens) (P10635 whole entry, looked up): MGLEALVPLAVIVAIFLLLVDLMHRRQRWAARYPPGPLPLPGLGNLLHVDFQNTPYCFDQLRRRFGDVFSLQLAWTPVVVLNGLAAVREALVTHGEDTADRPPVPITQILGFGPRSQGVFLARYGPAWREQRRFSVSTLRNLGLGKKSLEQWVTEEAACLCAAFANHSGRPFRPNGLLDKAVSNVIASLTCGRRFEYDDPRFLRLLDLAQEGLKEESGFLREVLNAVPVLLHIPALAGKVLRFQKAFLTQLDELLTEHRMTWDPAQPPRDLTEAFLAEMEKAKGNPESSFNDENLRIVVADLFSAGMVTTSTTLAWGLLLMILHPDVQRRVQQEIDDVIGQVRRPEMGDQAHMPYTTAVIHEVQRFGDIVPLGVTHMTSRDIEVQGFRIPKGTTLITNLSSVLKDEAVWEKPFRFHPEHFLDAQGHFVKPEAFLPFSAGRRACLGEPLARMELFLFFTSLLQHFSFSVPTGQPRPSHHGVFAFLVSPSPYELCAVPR
# Sequence of Progesterone receptor (Homo sapiens) (P06401 whole entry, looked up): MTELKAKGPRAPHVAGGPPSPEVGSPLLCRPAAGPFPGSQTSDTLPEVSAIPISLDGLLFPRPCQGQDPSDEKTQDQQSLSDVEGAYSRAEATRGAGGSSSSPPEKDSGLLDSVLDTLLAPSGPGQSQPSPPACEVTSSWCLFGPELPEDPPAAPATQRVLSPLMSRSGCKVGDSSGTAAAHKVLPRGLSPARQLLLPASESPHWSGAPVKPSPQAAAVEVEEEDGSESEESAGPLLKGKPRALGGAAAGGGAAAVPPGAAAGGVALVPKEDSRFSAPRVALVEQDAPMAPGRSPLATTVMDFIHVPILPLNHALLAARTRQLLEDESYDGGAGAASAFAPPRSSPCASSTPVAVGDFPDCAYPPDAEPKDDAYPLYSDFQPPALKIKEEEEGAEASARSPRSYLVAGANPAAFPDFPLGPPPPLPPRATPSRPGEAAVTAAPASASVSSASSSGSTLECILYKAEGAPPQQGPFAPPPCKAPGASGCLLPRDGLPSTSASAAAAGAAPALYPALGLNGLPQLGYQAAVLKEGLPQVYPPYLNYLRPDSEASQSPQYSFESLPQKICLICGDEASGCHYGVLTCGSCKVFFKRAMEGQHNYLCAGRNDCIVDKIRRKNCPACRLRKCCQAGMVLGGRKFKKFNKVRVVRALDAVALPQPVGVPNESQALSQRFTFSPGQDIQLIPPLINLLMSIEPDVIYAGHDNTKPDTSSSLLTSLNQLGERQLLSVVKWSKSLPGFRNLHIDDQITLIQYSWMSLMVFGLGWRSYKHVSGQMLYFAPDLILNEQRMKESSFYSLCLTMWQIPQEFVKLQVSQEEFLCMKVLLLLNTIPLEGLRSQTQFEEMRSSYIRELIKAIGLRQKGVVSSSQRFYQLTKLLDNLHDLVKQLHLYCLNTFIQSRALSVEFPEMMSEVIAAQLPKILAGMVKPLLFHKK
# Sequence of Thyrotropin-releasing hormone receptor (Homo sapiens) (P34981 whole entry, looked up): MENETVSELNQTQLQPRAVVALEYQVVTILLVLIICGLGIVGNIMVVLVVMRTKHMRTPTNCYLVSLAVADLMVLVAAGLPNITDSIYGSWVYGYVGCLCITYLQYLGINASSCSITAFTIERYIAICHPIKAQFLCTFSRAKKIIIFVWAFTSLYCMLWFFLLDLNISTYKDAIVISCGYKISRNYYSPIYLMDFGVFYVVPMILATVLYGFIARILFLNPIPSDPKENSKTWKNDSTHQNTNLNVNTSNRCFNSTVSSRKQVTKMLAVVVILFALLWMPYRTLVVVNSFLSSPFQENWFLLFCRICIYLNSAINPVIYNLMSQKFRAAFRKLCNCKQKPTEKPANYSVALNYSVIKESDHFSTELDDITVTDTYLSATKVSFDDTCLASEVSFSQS
# Sequence of Nuclear receptor subfamily 1 group I member 2 (Homo sapiens) (O75469 whole entry, looked up): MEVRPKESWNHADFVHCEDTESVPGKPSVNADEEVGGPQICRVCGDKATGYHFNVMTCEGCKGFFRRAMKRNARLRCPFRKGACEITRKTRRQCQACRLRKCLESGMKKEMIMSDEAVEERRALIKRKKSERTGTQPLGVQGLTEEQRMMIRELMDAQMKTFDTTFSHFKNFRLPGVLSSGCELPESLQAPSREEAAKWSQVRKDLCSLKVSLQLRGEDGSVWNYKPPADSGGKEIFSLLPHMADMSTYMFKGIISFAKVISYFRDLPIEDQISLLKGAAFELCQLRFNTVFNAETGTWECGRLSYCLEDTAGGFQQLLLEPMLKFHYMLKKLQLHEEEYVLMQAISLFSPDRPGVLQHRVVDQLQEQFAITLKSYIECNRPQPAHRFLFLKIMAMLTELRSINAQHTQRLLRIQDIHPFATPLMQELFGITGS
Compound,Potency [1],Potency [2],Potency [3],Potency [4],Potency [5],Potency [6],Potency [7],Potency [8],Potency [9],Potency [10],Potency [11],Potency [12],Potency [13],Potency [14],Potency [15],outcome [16],Potency [17],Potency [18],Potency [19]
CCC(COC(=O)CCS)(COC(=O)CCS)COC(=O)CCS,inactive,inactive,inactive,inactive,inactive,inactive,inactive,inactive,inactive,inactive,inactive,inactive,21.7 µM (active),inactive,,,,,
C=CCn1c(=O)n(CC=C)c(=O)n(CC=C)c1=O,inactive,inactive,inactive,,inactive,inactive,inactive,inactive,,inactive,inactive,inactive,inactive,,inactive,inactive,inactive,,
ClCCl,inactive,inactive,inactive,,,inactive,inactive,inactive,inactive,inactive,inactive,inactive,inactive,inactive,inactive,inactive,inactive,,
CC(C)NC[C@@H](O)COc1ccc(CC(N)=O)cc1,inactive,inactive,inactive,,inactive,inactive,inactive,inactive,inactive,inactive,inactive,inactive,inactive,,inactive,inactive,inactive,inactive,
Nc1ccc(C(=O)O)c(O)c1,inactive,inactive,inactive,,inactive,inactive,inactive,inactive,inactive,inactive,inactive,inactive,inactive,inactive,inactive,inactive,inactive,inactive,inactive
CCOc1ccc2ccccc2c1C(=O)N[C@@H]1C(=O)N2[C@@H]1SC(C)(C)[C@@H]2C(=O)O,inactive,inactive,inactive,,,inactive,inactive,inactive,inactive,inactive,inactive,inactive,inactive,inactive,inactive,inactive,inactive,inactive,inactive
CCCCC(CC)CN1CN(CC(CC)CCCC)CC(C)(N)C1 (centres undefined),inactive,inactive,inactive,inactive,,inactive,inactive,inactive,inactive,inactive,inactive,inactive,21.1 µM (active),,,,inactive,inactive,inactive
CC1=Nc2ccccc2C1(C)C,inactive,inactive,30.7 µM (active),,inactive,inactive,inactive,inactive,inactive,inactive,inactive,inactive,,71.1 µM (active),inactive,inactive,inactive,,
CC[N+](CC)(CC)CCOC(=O)C(C1CCCC1)C1CCCC1,inactive,inactive,inactive,,,inactive,inactive,inactive,inactive,inactive,inactive,inactive,inactive,,inactive,inactive,inactive,,
CC(C)(C)C1CCC(=O)CC1,inactive,inactive,inactive,,,inactive,inactive,inactive,inactive,inactive,inactive,inactive,inactive,inactive,inactive,inactive,inactive,,
CCCCC(CC)COC(=O)CCCCC(=O)OCc1ccccc1 (centres undefined),inactive,inactive,inactive,inactive,,inactive,inactive,,inactive,inactive,inactive,inactive,inactive,inactive,inactive,,inactive,,
COc1cc(/C=C/c2ccccc2)oc(=O)c1,inactive,inactive,inactive,,inactive,inactive,inactive,inactive,inactive,inactive,inactive,inactive,7.96 µM (active),inactive,inactive,inactive,inactive,,
c1cnccn1,inactive,inactive,inactive,,inactive,inactive,inactive,inactive,inactive,inactive,inactive,inactive,inactive,inactive,inactive,inactive,inactive,,
